Measurements as given in PubChem BioAssay (EPA / NIEHS).
“And” between values parts separate entries of the source, which are not always exact repeats. Equal values may be shown once. Some structures have more than one record in an assay (separate samples or runs), and their calls can disagree. The source made the active and inactive calls. Rule for the calls, unless noted: active = hit-call score of the fitted dose curve at least 0.9, where 1 is the maximum; inactive = score below 0.9.

Tests used:
[1] = read-out: Protein phosphatase 2A (PPP2R4), PTPA (gene 5524); assay: LTEA_HepaRG_PPP2R4: Life Technologies and Expression Analysis (LTEA) Assay for Protein phosphatase 2A (PPP2R4) using HepaRG (AID 2283522); conditions: mRNA level, 48 h; actives raise or lower the signal
In short: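 Gene-expression endpoint in HepaRG hepatic cells: 48 h treatment across eight half-log concentrations up to 100 uM in 0.5% DMSO. PPP2R4 mRNA by qRT-PCR, normalized to three endogenous control genes.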

[2] = read-out: Phosphatase and tensin (PTEN), PTEN (gene 5728); assay: LTEA_HepaRG_PTEN: Life Technologies and Expression Analysis (LTEA) Assay for Phosphatase and tensin (PTEN) using HepaRG (AID 2283523); conditions: mRNA level, 48 h; actives raise or lower the signal
In short: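 Differentiated human HepaRG cells, plated 48 h then switched to serum-free induction medium, were exposed in duplicate for 48 h to eight half-log concentrations up to 100 uM in 0.5% DMSO. PTEN mRNA measured by TaqMan qRT-PCR, normalized to ACTB/GAPDH/POLR2A, bidirectional fit versus DMSO.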

[3] = read-out: solute carrier (SLC22A1), SLC22A1 (gene 6580); assay: LTEA_HepaRG_SLC22A1: Life Technologies and Expression Analysis (LTEA) Assay for solute carrier (SLC22A1) using HepaRG (AID 2283524); conditions: mRNA level, 48 h; actives raise or lower the signal
In short: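 Human HepaRG cells were plated 48 h, switched to serum-free induction medium, then exposed in duplicate for 48 h to 8-point half-log series from 100 uM in 0.5% DMSO. SLC22A1 mRNA measured by qRT-PCR, normalized to ACTB/GAPDH/POLR2A, fitted bidirectionally versus DMSO.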

[4] = read-out: Pyruvate Dehydrogenase Kinase 4 (PDK4), PDK4 (gene 5166); assay: LTEA_HepaRG_PDK4: Life Technologies and Expression Analysis (LTEA) Assay for Pyruvate Dehydrogenase Kinase 4 (PDK4) using HepaRG (AID 2283525); conditions: mRNA level, 48 h; actives raise or lower the signal
In short: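 Differentiated human HepaRG cells, pre-cultured 48 h, were exposed in duplicate for 48 h in serum-free induction medium to eight half-log concentrations up to 100 uM in 0.5% DMSO. PDK4 mRNA was quantified by qRT-PCR, normalized to ACTB, GAPDH and POLR2A, bidirectional fitting versus DMSO.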

[5] = read-out: NAD(P)H dehydrogenase [quinone] 1 (NQO1), NQO1 (gene 1728); assay: LTEA_HepaRG_NQO1: Life Technologies and Expression Analysis (LTEA) Assay for NAD(P)H dehydrogenase [quinone] 1 (NQO1) using HepaRG (AID 2283526); conditions: mRNA level, 48 h; actives raise or lower the signal
In short: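 Human HepaRG hepatic cells received chemicals for 48 h in serum-free induction medium with 0.5% DMSO, up to 100 uM. Expression was assessed by TaqMan qRT-PCR against housekeeping controls and fitted bidirectionally against DMSO.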

[6] = read-out: Nuclear factor erythroid 2-related factor 2 (Homo sapiens) (UniProt Q16236); assay: LTEA_HepaRG_NFE2L2: Life Technologies and Expression Analysis (LTEA) Assay for Nuclear factor erythroid 2-related factor 2 (NFE2L2) Transcription Factor using HepaRG (AID 2283527); conditions: mRNA level, 48 h; actives raise or lower the signal
In short: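 Differentiated human HepaRG cells in serum-free induction medium were exposed for 48 h to eight concentrations (top 100 uM, half-log dilutions, 0.5% DMSO), in duplicate. NFE2L2 mRNA was quantified by TaqMan qRT-PCR, normalized to ACTB, GAPDH and POLR2A, with bidirectional fitting versus DMSO.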

[7] = read-out: succinate dehydrogenase complex iron sulfur subunit B (SDHB), SDHB (gene 6390); assay: LTEA_HepaRG_SDHB: Life Technologies and Expression Analysis (LTEA) Assay for succinate dehydrogenase complex iron sulfur subunit B (SDHB) using HepaRG (AID 2283528); conditions: mRNA level, 48 h; actives raise or lower the signal
In short: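 HepaRG cells (~100,000/well, plated 48 h) exposed in duplicate for 48 h in serum-free induction medium to 8-point half-log series from 100 uM in 0.5% DMSO; mRNA by qRT-PCR normalised to ACTB, GAPDH, POLR2A; bidirectional fit versus DMSO.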

[8] = read-out: Signal transducer and activator of transcription 3 (Homo sapiens) (UniProt P40763); assay: LTEA_HepaRG_STAT3: Life Technologies and Expression Analysis (LTEA) Assay for Signal transducer and activator of transcription (STAT3) using HepaRG (AID 2283529); conditions: mRNA level, 48 h; actives raise or lower the signal
In short: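 Differentiated human HepaRG cells in serum-free induction medium were exposed in duplicate for 48 h to eight half-log concentrations up to 100 uM in 0.5% DMSO. STAT3 mRNA was quantified by TaqMan qRT-PCR, normalized to ACTB, GAPDH and POLR2A, and fitted bidirectionally against DMSO.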

[9] = read-out: solute carrier (SLCO1B1), SLCO1B1 (gene 10599); assay: LTEA_HepaRG_SLCO1B1: Life Technologies and Expression Analysis (LTEA) Assay for solute carrier (SLCO1B1) using HepaRG (AID 2283530); conditions: mRNA level, 48 h; actives raise or lower the signal
In short: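 Human HepaRG cultures treated for 48 h with an eight-concentration half-log series topping at 100 uM; SLCO1B1 measured by qRT-PCR and fitted bidirectionally relative to DMSO.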

[10] = read-out: sulfotransferase 2A1 (SULT2A1), SULT2A1 (gene 6822); assay: LTEA_HepaRG_SULT2A1: Life Technologies and Expression Analysis (LTEA) Assay for sulfotransferase 2A1 (SULT2A1) using HepaRG (AID 2283531); conditions: mRNA level, 48 h; actives raise or lower the signal
In short: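 Gene-expression endpoint in a human liver cell line: SULT2A1 mRNA change after 48 h chemical treatment, curves fitted in both directions relative to 0.5% DMSO vehicle. Concentrations spanned eight half-log steps from 100 uM.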

[11] = read-out: Transforming Growth Factor (TGFA), TGFA (gene 7039); assay: LTEA_HepaRG_TGFA: Life Technologies and Expression Analysis (LTEA) Assay for Transforming Growth Factor (TGFA) using HepaRG (AID 2283532); conditions: mRNA level, 48 h; actives raise or lower the signal
In short: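 Differentiated human HepaRG cells, plated 48 h then switched to serum-free induction medium, were exposed in duplicate for 48 h to 8-point half-log series from 100 uM in 0.5% DMSO. TGFA mRNA measured by qRT-PCR, normalized to ACTB/GAPDH/POLR2A, bidirectional fit versus DMSO.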

[12] = read-out: Transforming Growth Factor (TGFB1), TGFB1 (gene 7040); assay: LTEA_HepaRG_TGFB1: Life Technologies and Expression Analysis (LTEA) Assay for Transforming Growth Factor (TGFB1) Transporter using HepaRG (AID 2283533); conditions: mRNA level, 48 h; actives raise or lower the signal
In short: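 Eight-point concentration-response (max 100 uM, half-log) in HepaRG under serum-free induction conditions, 48 h. TGFB1 mRNA by qRT-PCR, housekeeping-normalized.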

TIMP1, TIMP1 (gene 7076) = assay: LTEA_HepaRG_TIMP1: Life Technologies and Expression Analysis (LTEA) Assay for TIMP1 using HepaRG (AID 2283534); conditions: mRNA level, 48 h; actives raise or lower the signal
In short: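 TIMP1 induction or repression in HepaRG cells after 48 h chemical exposure (eight concentrations, highest 100 uM), assessed by normalized qRT-PCR with bidirectional fitting to DMSO controls.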

[13] = read-out: Tumor necrosis factor receptor 1 (TNFRSF1A), TNFRSF1A (gene 7132); assay: LTEA_HepaRG_TNFRSF1A: Life Technologies and Expression Analysis (LTEA) Assay for Tumor necrosis factor receptor 1 (TNFRSF1A) using HepaRG (AID 2283535); conditions: mRNA level, 48 h; actives raise or lower the signal
In short: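 Assay uses 48 h chemical treatment of differentiated HepaRG monolayers, tested in duplicate at eight concentrations from 100 uM downward in 0.5% DMSO. mRNA is normalized to ACTB, GAPDH and POLR2A, with induction or suppression fitted relative to vehicle.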

[14] = read-out: Thyroid Hormone Responsive (THRSP), THRSP (gene 7069); assay: LTEA_HepaRG_THRSP: Life Technologies and Expression Analysis (LTEA) Assay for Thyroid Hormone Responsive (THRSP) using HepaRG (AID 2283536); conditions: mRNA level, 48 h; actives raise or lower the signal
In short: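 Differentiated human HepaRG cells were exposed in duplicate for 48 h in serum-free induction medium to eight concentrations (top 100 uM, half-log steps, 0.5% DMSO). Expression was quantified by TaqMan qRT-PCR, normalized to ACTB, GAPDH and POLR2A, with bidirectional fitting against DMSO.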

[15] = read-out: Cellular tumor antigen p53 (Homo sapiens) (UniProt P04637); assay: LTEA_HepaRG_TP53: Life Technologies and Expression Analysis (LTEA) Assay for Tumor Protein P53 (TP53) using HepaRG (AID 2283537); conditions: mRNA level, 48 h; actives raise or lower the signal
In short: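 Differentiated HepaRG cells in serum-free induction medium exposed 48 h in duplicate to 8 half-log concentrations, top 100 uM, 0.5% DMSO. TP53 mRNA by TaqMan qRT-PCR (Fluidigm), normalized to ACTB, GAPDH, POLR2A; fitted bidirectionally versus DMSO.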

[16] = read-out: UDP glucuronosyltransferase (UGT1A1), UGT1A1 (gene 54658); assay: LTEA_HepaRG_UGT1A1: Life Technologies and Expression Analysis (LTEA) Assay for UDP glucuronosyltransferase (UGT1A1) using HepaRG (AID 2283538); conditions: mRNA level, 48 h; actives raise or lower the signal
In short: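 Human liver HepaRG cultures receive test chemical for 48 h, up to 100 uM in 0.5% DMSO, with phenobarbital induction controls. UGT1A1 mRNA is measured by qRT-PCR and normalized to ACTB, GAPDH and POLR2A.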

[17] = read-out: UDP glucuronosyltransferase (UGT1A6), UGT1A6 (gene 54578); assay: LTEA_HepaRG_UGT1A6: Life Technologies and Expression Analysis (LTEA) Assay for UDP glucuronosyltransferase (UGT1A6) using HepaRG (AID 2283539); conditions: mRNA level, 48 h; actives raise or lower the signal
In short: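 Measures mRNA change in HepaRG hepatic cells exposed 48 h to chemicals (eight-point, maximum 100 uM, 0.5% DMSO vehicle) in serum-free induction medium. Expression normalized to endogenous controls; DMSO served as negative control and baseline.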

[18] = read-out: X-box binding protein 1 (XBP1), XBP1 (gene 7494); assay: LTEA_HepaRG_XBP1: Life Technologies and Expression Analysis (LTEA) Assay for X-box binding protein 1 (XBP1) using HepaRG (AID 2283540); conditions: mRNA level, 48 h; actives raise or lower the signal
In short: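 Eight concentrations (half-log, highest 100 uM, 0.5% DMSO) tested in duplicate on HepaRG cells over 48 h in serum-free induction medium; qRT-PCR of XBP1 normalised to ACTB, GAPDH, POLR2A.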

[19] = LTEA_HepaRG_LDH_cytotoxicity: Cytotoxicity Assessment in the Life Technologies and Expression Analysis (LTEA) Assay (AID 2283563; active = hit-call score of the fitted dose curve at least 0.9, where 1 is the maximum)
In short: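 Spent-medium LDH after 48 h chemical exposure of HepaRG cells in serum-free induction medium; eight concentrations, half-log dilutions from 100 uM, duplicate wells, fitted upward relative to 0.5% DMSO.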

Measured: AC50

Sequence of Nuclear factor erythroid 2-related factor 2 (Homo sapiens) (Q16236 whole entry, looked up): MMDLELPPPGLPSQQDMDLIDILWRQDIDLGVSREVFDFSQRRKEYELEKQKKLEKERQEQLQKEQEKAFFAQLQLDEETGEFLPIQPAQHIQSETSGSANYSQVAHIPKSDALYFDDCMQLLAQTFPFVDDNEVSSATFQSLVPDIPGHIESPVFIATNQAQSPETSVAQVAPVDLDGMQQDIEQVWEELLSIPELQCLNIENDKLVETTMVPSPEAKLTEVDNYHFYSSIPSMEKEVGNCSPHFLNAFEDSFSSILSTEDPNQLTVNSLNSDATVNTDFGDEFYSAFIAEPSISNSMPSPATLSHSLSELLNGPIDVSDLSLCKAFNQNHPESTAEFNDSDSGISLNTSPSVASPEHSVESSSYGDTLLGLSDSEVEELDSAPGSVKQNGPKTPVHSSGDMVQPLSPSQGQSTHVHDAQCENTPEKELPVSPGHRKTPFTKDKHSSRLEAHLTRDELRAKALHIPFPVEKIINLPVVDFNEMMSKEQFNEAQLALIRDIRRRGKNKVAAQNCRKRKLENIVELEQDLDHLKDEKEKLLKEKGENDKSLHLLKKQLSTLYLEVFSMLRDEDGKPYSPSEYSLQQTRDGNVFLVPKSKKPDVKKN
Sequence of Signal transducer and activator of transcription 3 (Homo sapiens) (P40763 whole entry, looked up): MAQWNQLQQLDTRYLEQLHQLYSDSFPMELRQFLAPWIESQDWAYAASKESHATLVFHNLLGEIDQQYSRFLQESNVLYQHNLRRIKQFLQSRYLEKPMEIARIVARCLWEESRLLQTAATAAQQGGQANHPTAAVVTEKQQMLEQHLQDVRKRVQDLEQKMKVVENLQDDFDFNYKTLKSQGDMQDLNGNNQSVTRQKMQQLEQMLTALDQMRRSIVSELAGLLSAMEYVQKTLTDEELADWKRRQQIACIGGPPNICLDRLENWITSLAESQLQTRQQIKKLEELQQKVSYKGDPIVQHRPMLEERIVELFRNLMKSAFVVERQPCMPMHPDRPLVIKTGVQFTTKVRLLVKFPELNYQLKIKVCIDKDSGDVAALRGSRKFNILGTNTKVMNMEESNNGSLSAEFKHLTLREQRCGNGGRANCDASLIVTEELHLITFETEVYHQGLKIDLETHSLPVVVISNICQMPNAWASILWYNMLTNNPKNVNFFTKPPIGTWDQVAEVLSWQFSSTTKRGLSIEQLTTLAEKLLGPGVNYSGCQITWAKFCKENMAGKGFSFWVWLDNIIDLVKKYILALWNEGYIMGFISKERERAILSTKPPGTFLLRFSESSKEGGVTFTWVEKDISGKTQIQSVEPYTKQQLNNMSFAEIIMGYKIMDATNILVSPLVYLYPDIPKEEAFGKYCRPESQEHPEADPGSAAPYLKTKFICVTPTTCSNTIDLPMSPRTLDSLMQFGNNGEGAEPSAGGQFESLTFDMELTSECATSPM
Sequence of Cellular tumor antigen p53 (Homo sapiens) (P04637 whole entry, looked up): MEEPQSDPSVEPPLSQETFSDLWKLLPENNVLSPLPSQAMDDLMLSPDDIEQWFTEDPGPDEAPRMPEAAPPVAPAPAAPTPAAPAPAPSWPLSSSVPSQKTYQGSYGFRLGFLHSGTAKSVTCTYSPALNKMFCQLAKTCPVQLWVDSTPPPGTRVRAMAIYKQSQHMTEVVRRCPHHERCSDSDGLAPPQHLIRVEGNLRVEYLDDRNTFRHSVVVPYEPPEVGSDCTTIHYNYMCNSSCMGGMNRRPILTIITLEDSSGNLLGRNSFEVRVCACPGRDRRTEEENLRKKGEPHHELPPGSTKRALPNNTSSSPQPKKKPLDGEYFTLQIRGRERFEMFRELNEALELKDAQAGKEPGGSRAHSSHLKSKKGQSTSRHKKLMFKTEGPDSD

CCOC(=O)C(Cl)Cc1cc(-n2nc(C)n(C(F)F)c2=O)c(F)cc1Cl (stereo not given)
active: [16] 38.2 µM
inactive: all other assays above

O=C(Nc1ccccc1)Nc1ccnc(Cl)c1
inactive: [4] | [14]
active: [1] 77.7 µM | [2] 75.2 µM | [3] 68 µM | [5] 82.6 µM | [6] 82.3 µM | [7] 94 µM | [8] 42.6 µM | [9] 82.1 µM | [10] 81.5 µM | [11] 76.1 µM | [12] 80 µM | TIMP1, TIMP1 (gene 7076) 74.9 µM | [13] 96.7 µM | [16] 79.6 µM | [17] 76.8 µM | [18] 72.1 µM

CCNc1nc(Cl)nc(NC(C)C)n1
active: [16] 18.1 µM
not listed: [19]
inactive: all other assays above

COc1nc(NC(C)C)nc(NC(C)C)n1
active: [16] 11.4 µM
not listed: [15] | [19]
inactive: all other assays above

C=CCC1=C(C)C(OC(=O)C2C(C=C(C)C)C2(C)C)CC1=O (stereo not given)
inactive: [1] | [2] | [4] | [5] | [6] | [7] | [8] | [9] | [10] | [11] | [12] | TIMP1, TIMP1 (gene 7076) | [13] | [14] | [16] | [17] | [18]
active: [3] 86.3 µM and 83.2 µM and 50 µM | [4] 50 µM | [7] 69.1 µM | [9] 87.3 µM and 50 µM | [10] 86.7 µM

CCOP(=S)(OCC)SCn1c(=O)oc2cc(Cl)ccc21
not listed: [15] | [19]
inactive: all other assays above
